Test results taken from PubChem BioAssay (NCATS).
Results filed as inconclusive are left out. Where a call stands in place of a potency, no number is given. Activity calls are given as the source filed them. Unless noted, calls come from the whole dose curve; as a rule, active = well fitted activation curve with a large enough effect; inconclusive = small, poorly fitted or top-dose-only effect; inactive = no such curve, though single readings can be large or run the other way.

Target: Cytochrome P450 1A2 (Homo sapiens) (UniProt P05177)
Sequence (P05177 whole entry, looked up): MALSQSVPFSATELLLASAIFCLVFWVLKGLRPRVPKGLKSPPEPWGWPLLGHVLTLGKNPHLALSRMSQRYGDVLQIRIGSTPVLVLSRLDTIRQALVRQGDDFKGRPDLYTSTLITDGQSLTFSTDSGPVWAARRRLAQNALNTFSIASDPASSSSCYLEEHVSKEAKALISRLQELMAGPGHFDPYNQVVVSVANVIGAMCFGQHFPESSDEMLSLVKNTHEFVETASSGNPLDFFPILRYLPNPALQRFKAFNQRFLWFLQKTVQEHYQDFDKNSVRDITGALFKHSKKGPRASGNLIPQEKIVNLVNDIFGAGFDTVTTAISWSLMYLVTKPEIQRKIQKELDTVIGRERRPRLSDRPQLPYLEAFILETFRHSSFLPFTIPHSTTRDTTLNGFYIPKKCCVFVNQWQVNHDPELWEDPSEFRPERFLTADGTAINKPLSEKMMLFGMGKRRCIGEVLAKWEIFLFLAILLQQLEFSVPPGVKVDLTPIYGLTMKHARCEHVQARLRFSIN
Test: p450-cyp1a2 (AID 410; calls by dose curve; note: potency is the fitted concentration of half-maximal effect)
Settings: recombinant CYP1A2, luciferin-ME demethylation, luminescence; series mostly up to 57 µM
How it was run: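 Read-out is luminescence from luciferin produced by CYP1A2 demethylation of Luciferin-ME (100uM, at Km). Detection reagent stopped the 60 min NADPH-dependent reaction; signals were normalized to 57 uM furafylline.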

Structure (SMILES)	Potency
O=C(c1cc(C(F)(F)F)cc(C(F)(F)F)c1)N1CCC2(CCCN(c3ncccn3)C2)CC1	31.6 µM (active)
CN(C)c1ncc2ncc(=O)n(Cc3cccs3)c2n1	1.58 µM (active)
CCOc1ccc2nc3cc(N=Nc4ccc(N)nc4N)ccc3c(N)c2c1	0.794 µM (active)

Tested on: not listed separately
Test: Stat Signaling Pathway (AID 446; active = well fitted curve in either direction with a large enough effect, not every such curve was filed as active;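 note: ME-180 cervical cancer cells given 40 pM IL-6 alongside compound; SIE-controlled beta-lactamase reporter measured as 460/530 nm FRET emission ratio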)
Settings: ME-180 (cervical carcinoma) SIE beta-lactamase reporter, IL-6 stimulated, 5 h; series mostly up to 7.69 µM
How it was run: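 FRET read-out (405 nm excitation, 460/530 nm emission) of a beta-lactamase reporter under a STAT-inducible element in ME-180 cervical carcinoma cells. Cells with compound receive 40 pM IL-6 for 5 h. Values are normalised to AC90 stimulation and AC90 JAK-inhibitor controls.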

Structure (SMILES)	outcome
Nc1nc(N)c(-c2cccc(C(F)(F)F)c2)c(Cc2cccc(C(F)(F)F)c2)n1	inactive
O=C(c1cc(C(F)(F)F)cc(C(F)(F)F)c1)N1CCC2(CCCN(c3ncccn3)C2)CC1	inactive
CN(C)c1ncc2ncc(=O)n(Cc3cccs3)c2n1	inactive
CCOc1ccc2nc3cc(N=Nc4ccc(N)nc4N)ccc3c(N)c2c1	inactive

Target: Glucocorticoid receptor (Homo sapiens) (UniProt P04150)
Sequence (P04150 whole entry, looked up): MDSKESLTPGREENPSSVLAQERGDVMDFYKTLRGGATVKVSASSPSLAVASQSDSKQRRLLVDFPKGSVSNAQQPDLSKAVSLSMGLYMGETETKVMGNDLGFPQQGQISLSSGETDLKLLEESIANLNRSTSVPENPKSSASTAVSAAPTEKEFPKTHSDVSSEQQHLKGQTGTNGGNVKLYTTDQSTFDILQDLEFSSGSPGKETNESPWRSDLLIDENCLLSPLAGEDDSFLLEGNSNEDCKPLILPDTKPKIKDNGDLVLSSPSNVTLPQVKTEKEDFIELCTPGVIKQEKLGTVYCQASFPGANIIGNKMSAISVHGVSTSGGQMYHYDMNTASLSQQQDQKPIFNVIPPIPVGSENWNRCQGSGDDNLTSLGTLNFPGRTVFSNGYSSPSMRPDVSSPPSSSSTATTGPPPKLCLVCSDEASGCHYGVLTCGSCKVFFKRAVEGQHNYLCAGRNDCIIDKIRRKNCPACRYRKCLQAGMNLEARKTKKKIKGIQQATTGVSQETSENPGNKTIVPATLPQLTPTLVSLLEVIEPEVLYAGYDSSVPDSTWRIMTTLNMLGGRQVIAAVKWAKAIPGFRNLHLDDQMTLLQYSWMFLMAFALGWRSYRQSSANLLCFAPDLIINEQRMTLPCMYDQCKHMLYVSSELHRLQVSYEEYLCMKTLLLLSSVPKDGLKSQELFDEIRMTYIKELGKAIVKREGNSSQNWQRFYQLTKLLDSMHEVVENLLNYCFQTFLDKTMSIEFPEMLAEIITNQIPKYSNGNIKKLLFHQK
Test: GR-EFC Redistribution (AID 451; calls by dose curve; note: potency is the fitted concentration of half-maximal effect)
Settings: CHO-K1 GR-EFC translocation, beta-gal luminescence, 2 h
How it was run: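 CHO-K1 cells expressing nuclear EA and GR-ED fragments of b-gal; compounds titrated up to 46 uM final, 2 h at 37 C. GR nuclear translocation read as complemented b-gal luminescence after 1 h RT detection.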

Structure (SMILES)	Potency
Nc1nc(N)c(-c2cccc(C(F)(F)F)c2)c(Cc2cccc(C(F)(F)F)c2)n1	> 9.22 µM (inactive)
O=C(c1cc(C(F)(F)F)cc(C(F)(F)F)c1)N1CCC2(CCCN(c3ncccn3)C2)CC1	> 46 µM (inactive)
CN(C)c1ncc2ncc(=O)n(Cc3cccs3)c2n1	> 46 µM (inactive)
CCOc1ccc2nc3cc(N=Nc4ccc(N)nc4N)ccc3c(N)c2c1	> 9.22 µM (inactive)

Target: Mitogen-activated protein kinase 10 (Mus musculus) (UniProt Q61831)
Test: JNK3 AlphaScreen Assay (AID 530; active = well fitted curve in either direction with a large enough effect, not every such curve was filed as active;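 note: kinase came from lysate of stimulated human HepG2 cells; signal reports phosphorylation of biotinylated GST-cJun 1-79 at Ser73 with 10 µM ATP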)
Settings: JNK3 lysate, c-Jun phosphorylation; series mostly up to 57.1 µM
How it was run: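 HepG2 lysate (IL-1b/TNFa pre-activated) + biotin-GST-cJun 1-79 + anti-pSer73 cJun; cpd titration, 15 min RT; ATP 10 uM start; Tris pH 7.6, MgCl2, DTT, vanadate; beads in EDTA buffer; AlphaScreen.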

Structure (SMILES)	Potency	activity change, negative = inhibition
CC(C)=CCc1c(O)cc(O)c2c1O[C@H](c1ccccc1)CC2=O	inactive	–
Nc1nc(N)c(-c2cccc(C(F)(F)F)c2)c(Cc2cccc(C(F)(F)F)c2)n1	–	3.36% [at 11.4 µM] (inactive)
O=C(c1cc(C(F)(F)F)cc(C(F)(F)F)c1)N1CCC2(CCCN(c3ncccn3)C2)CC1	inactive	–
CN(C)c1ncc2ncc(=O)n(Cc3cccs3)c2n1	inactive	–
CCOc1ccc2nc3cc(N=Nc4ccc(N)nc4N)ccc3c(N)c2c1	–	-7.05% [at 11.4 µM] (inactive)

Target: 3',5'-cyclic-AMP phosphodiesterase 4B (Homo sapiens) (UniProt Q07343)
Sequence (Q07343 whole entry, looked up): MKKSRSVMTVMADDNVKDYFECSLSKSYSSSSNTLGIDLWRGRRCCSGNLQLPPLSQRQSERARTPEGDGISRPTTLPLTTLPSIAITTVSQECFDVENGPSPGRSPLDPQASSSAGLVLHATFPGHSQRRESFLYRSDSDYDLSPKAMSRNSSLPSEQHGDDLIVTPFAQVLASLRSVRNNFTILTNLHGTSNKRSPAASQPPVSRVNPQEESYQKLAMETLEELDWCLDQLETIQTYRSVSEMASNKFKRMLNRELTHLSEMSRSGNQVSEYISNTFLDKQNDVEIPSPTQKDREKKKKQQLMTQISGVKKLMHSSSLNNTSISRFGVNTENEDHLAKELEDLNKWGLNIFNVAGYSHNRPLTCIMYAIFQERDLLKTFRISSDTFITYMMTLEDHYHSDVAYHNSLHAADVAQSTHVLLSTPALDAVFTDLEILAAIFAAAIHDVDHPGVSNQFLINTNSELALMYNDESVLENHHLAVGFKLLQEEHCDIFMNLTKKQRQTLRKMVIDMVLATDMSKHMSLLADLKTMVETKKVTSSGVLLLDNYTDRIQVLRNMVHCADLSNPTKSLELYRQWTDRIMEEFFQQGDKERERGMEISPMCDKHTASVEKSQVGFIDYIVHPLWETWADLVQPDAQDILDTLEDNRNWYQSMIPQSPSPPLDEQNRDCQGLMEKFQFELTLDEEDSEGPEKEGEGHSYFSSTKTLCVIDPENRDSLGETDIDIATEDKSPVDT
Test: qHTS Assay for Inhibitors of PDE-IV (AID 607; active = well fitted activation curve with a large enough effect in the main read-out, with a control signal flat, not every such curve was filed as active)
Settings: HEK293 ACTOne CNG channel cells, membrane potential fluorescence; series mostly up to 22.9 µM
How it was run: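 Cell-based read-out of cAMP via a modified cyclic nucleotide-gated channel and membrane potential dye (535/590 nm) in HEK293 cells expressing PDE4 endogenously. Compounds tested up to 22.9 uM final; 100 uM RO 20-1724 reference.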

Structure (SMILES)	Potency
Nc1nc(N)c(-c2cccc(C(F)(F)F)c2)c(Cc2cccc(C(F)(F)F)c2)n1	inactive
O=C(c1cc(C(F)(F)F)cc(C(F)(F)F)c1)N1CCC2(CCCN(c3ncccn3)C2)CC1	inactive
CCOc1ccc2nc3cc(N=Nc4ccc(N)nc4N)ccc3c(N)c2c1	inactive

Target: Cytochrome P450 3A4 (Homo sapiens) (UniProt P08684)
Sequence (P08684 whole entry, looked up): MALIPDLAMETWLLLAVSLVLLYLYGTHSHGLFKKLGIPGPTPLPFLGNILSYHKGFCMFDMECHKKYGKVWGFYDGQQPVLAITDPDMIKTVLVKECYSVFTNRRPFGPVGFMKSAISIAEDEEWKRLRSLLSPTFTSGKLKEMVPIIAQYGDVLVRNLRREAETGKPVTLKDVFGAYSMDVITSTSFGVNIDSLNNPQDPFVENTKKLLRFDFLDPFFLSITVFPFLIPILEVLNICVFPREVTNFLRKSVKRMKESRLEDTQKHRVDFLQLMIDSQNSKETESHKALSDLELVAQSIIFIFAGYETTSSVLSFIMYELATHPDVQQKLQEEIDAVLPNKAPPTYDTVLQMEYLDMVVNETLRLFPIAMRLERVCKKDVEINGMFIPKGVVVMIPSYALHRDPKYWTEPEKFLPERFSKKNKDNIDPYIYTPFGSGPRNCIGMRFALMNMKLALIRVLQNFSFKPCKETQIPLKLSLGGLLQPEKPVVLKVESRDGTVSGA
Test: qHTS Assay for Activators of Cytochrome P450 3A4 (AID 885); note: nearly all actives have a fitted effect of over 65% in size
Settings: recombinant CYP3A4, Luciferin-PPXE luminescence, 60 min; series mostly up to 57.1 µM
How it was run: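 Luminescent readout of luciferin formed from 25 uM Luciferin-PPXE (KM level) by 20 nM CYP3A4 in 200 mM KPO4, with 60 min NADPH-driven reaction at room temperature after 10 min compound exposure. Ketoconazole (57 uM) defined 100% inhibition.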

Structure (SMILES)	outcome	activity change, positive = activation
CC(C)=CCc1c(O)cc(O)c2c1O[C@H](c1ccccc1)CC2=O	inactive	–
Nc1nc(N)c(-c2cccc(C(F)(F)F)c2)c(Cc2cccc(C(F)(F)F)c2)n1	–	-31.2% [at 11.4 µM] (inactive)
O=C(c1cc(C(F)(F)F)cc(C(F)(F)F)c1)N1CCC2(CCCN(c3ncccn3)C2)CC1	inactive	–
CN(C)c1ncc2ncc(=O)n(Cc3cccs3)c2n1	inactive	–
CC(C)=CCc1c2c(c3occ(-c4ccc(O)cc4)c(=O)c3c1O)C=CC(C)(C)O2	inactive	–

Target: Rap guanine nucleotide exchange factor 3 (Homo sapiens) (UniProt O95398)
Sequence (O95398 whole entry, looked up): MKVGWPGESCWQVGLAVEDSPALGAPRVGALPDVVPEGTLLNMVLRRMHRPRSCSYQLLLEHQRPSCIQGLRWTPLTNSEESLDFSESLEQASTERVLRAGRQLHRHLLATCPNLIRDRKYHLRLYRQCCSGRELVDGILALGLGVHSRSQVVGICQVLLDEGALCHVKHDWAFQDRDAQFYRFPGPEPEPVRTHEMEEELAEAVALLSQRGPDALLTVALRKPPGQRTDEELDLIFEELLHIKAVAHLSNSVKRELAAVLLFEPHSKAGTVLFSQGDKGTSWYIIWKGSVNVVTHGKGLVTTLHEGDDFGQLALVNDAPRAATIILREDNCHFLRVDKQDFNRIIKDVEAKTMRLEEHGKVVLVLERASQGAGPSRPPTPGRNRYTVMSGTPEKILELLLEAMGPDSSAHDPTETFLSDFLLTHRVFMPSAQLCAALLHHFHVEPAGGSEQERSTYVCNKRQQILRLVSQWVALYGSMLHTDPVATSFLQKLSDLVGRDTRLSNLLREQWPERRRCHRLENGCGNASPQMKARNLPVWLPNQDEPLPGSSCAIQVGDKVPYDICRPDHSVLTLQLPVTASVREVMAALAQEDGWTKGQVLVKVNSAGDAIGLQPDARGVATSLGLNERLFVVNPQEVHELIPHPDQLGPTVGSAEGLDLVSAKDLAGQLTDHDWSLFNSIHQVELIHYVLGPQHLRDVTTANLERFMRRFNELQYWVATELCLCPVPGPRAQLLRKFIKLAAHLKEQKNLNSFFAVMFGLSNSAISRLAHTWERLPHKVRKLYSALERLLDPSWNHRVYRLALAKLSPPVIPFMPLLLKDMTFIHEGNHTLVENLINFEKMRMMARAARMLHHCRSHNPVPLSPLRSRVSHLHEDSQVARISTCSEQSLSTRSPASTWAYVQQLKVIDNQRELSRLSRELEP
Test: Confirmatory qHTS for agonist of cAMP-regulated guanine nucleotide exchange factor 3 (EPAC1) (AID 1645881);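 note: EPAC1 catalysed release of BODIPY-GDP from Rap1B seen as fluorescence loss; nearly all actives have a fitted effect of over 75% in size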
Settings: EPAC1 Rap1B BODIPY-GDP exchange fluorescence; series mostly up to 154 µM

Structure (SMILES)	Potency
CCN1CCN(c2ccc(S(=O)(=O)N3CCCCC3)cc2NC(=O)c2ccc([N+](=O)[O-])s2)CC1	inactive
Nc1ccc(N2CCCCC2)c2nonc12	inactive
O=CN(c1ccccc1)c1ccc2ccccc2c1	inactive
CCCN(CC(=O)Nc1ccccc1C)C(=O)C1CCN(c2ncnc3sc(C)c(C)c23)CC1	inactive
CC(=O)C1=CCC(c2ccccc2Cl)N(S(=O)(=O)c2ccc(C)cc2)C1 (centres undefined)	inactive
Cc1ccc(NS(=O)(=O)c2cccc(C(=O)OCC(=O)NCc3ccco3)c2)cc1	inactive
CCn1cc(CN2CCc3c([nH]c4ccccc34)C2c2cccc(OC)c2)c(C)n1 (centres undefined)	inactive
COc1ccccc1C(=O)Nc1nnc(SCc2cc(=O)c3ccccc3[nH]2)s1	inactive
Cc1ccc(S(=O)(=O)/N=C2\C=C(NS(=O)(=O)c3ccccc3)C(=O)c3ccccc32)c(C)c1	inactive
CC(C)=CCc1c(O)cc(O)c2c1O[C@H](c1ccccc1)CC2=O	inactive
CC(C)=CCc1c(O)ccc2c1OC(c1ccc(O)c(O)c1)CC2=O (centres undefined)	inactive
O=C1/C(=C/c2ccc(O)c(O)c2)SC(=S)N1Nc1ccccc1	inactive
CCCC[C@H]1COCCS(=O)(=O)N1Cc1ccc(Br)cc1	inactive
Nc1nc(N)c(-c2cccc(C(F)(F)F)c2)c(Cc2cccc(C(F)(F)F)c2)n1	inactive
Cc1ccnc(NC(=O)C2CCN(S(=O)(=O)c3cccc(C(F)(F)F)c3)CC2)c1	inactive
Clc1cccc(-c2nc3ccc(Cl)cn3c2Cc2ccsc2)c1	inactive
CCCc1nc2ccc(C(=O)OC)cn2c1Cc1ccccc1C(F)(F)F	inactive
CCC(=C(c1ccc(OC)cc1)c1ccc(OC)cc1)c1cn(CC(O)CN(CCO)CCO)c2ccccc12 (centres undefined)	inactive
CCOC(=O)c1ccc(NC(=O)c2c(N)n(Cc3ccccc3)c(=O)[nH]c2=O)cc1	inactive
O=c1cc(CN2CCN(S(=O)(=O)c3cccc(Cl)c3)CC2)c2ccc(O)cc2o1	inactive

Structure (SMILES)	Potency
Cc1cc(NC(=O)CS(=O)(=O)c2cn(Cc3cccc(Br)c3)c3ccccc23)no1	inactive
CN1/C(=C/C=C/c2n(C)c3cc([N+](=O)[O-])c([N+](=O)[O-])cc3[n+]2C)C(C)(C)c2ccccc21	inactive
O=C(c1cc(C(F)(F)F)cc(C(F)(F)F)c1)N1CCC2(CCCN(c3ncccn3)C2)CC1	inactive
CCOc1cnc(-c2c(-c3ccccc3Cl)noc2C)o1	inactive
Cc1ccc(/C=C/C(=O)Nc2ccc([N+](=O)[O-])c(NC(=O)/C=C/c3ccc(C)o3)c2)o1	inactive
Cc1cc(C)c(Cn2cnc3ccccc32)c(C)c1	inactive
COc1ccc2sc(-c3ccc(SC)cc3)c(C#CC(C)(C)O)c2c1	inactive
O=c1c(O)c(-c2ccccc2)oc2ccc3occc3c12	inactive
COc1cc2nc(N3CCNCC3)nc(N)c2cc1OC	inactive
O=C(Nc1ccccc1N1CCCCC1)c1cnccn1	inactive
CN(C)c1ncc2ncc(=O)n(Cc3cccs3)c2n1	inactive
CCOc1ccc2nc3cc(N=Nc4ccc(N)nc4N)ccc3c(N)c2c1	inactive
Oc1ccc(NCc2ccccc2OCc2ccccc2Cl)cc1	inactive
CCCCOC(=O)CCn1c(=S)oc2ccccc21	inactive
Cc1cc(C)c(OCC(=O)N(Cc2ccco2)Cc2ccco2)c(C)c1	inactive
CC(C)NC(=O)c1sc2nc(-c3cccs3)cc(-c3cccs3)c2c1N	inactive
CC(C)=CCc1c2c(c3occ(-c4ccc(O)cc4)c(=O)c3c1O)C=CC(C)(C)O2	inactive
CCOC(=O)C1=C(C)N=c2s/c(=C/c3ccc(OCC(=O)O)cc3)c(=O)n2C1c1ccc(F)cc1 (centres undefined)	inactive
O=C1C(O)=C(O)C(=O)c2ccccc21	inactive
Nc1ccc(C(=O)N2CCN(S(=O)(=O)c3ccc(Cl)s3)CC2)cc1[N+](=O)[O-]	inactive
